The list is not random: actives were taken first. Their share in the collection is about 2.4%.
Pol beta inh – qHTS Assay for Inhibitors of DNA Polymerase Beta; AID 485314, 2010; Pol beta primer extension/strand displacement, fluorescence kinetic; 340,000 compounds, 1.3% hits; Potency, µM (titrated, usually from 114 µM), inactives show at the top dose activity change, negative = inhibition, most hits filed as inhibitors; P06746; also: % is scaled to controls: 0 for no effect and ±100 for the full control effect
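Preincubation: enzyme (10 nM) with compound, 15 min, RT. Reaction: substrate added to 50 nM final. Reads: 0 and 10 min. Analysis: normalized, Hill fit.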
FEN1 inh – qHTS Assay for the Inhibitors of Human Flap endonuclease 1 (FEN1). Potency, µM (top dose mostly 114 µM), without a hit: at the top dose activity change, negative = inhibition, most hits filed as inhibitors. Recombinant FEN1 flap cleavage, fluorescence, 15 min. 390,000 compounds, 0.35% hits. P39748; also: % is scaled to controls: 0 for no effect and ±100 for the full control effect; nearly all actives have a fitted effect of over 65% in size
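FEN1 at 10 nM preincubated with compounds 15 min at room temperature, then flap DNA substrate added at 50 nM final. Signal read at 0 and 15 min; concentration-response fitted with four-parameter Hill equation.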
Pol iota inh – qHTS for Inhibitors of Polymerase Iota; DNA polymerase iota (Homo sapiens), Q9UNA4; Pol iota fluorescent replication assay, 10 min; Potency, µM (doses to about 115 µM), without a hit: top-dose activity, negative = inhibition, actives largely listed as inhibitors; 390,000 compounds, 1% hits
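Pol iota at 10 nM preincubated 15 min with compounds at room temperature; reaction started with fluorescent substrate, 50 nM final. Fluorescence read kinetically at 0 and 10 min; buffer-only wells as negative control.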
Pol kappa inh – qHTS for Inhibitors of Polymerase Kappa; purified Pol kappa, fluorescent DNA synthesis assay, 10 min; DNA polymerase kappa (Homo sapiens), Q9UBT6; Potency, µM (top dose mostly 107 µM), without a hit: top-dose activity, negative = inhibition, hits mostly inhibitors; 400,000 compounds, 0.53% hits; also: % is scaled to controls: 0 for no effect and ±100 for the full control effect
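Activity was followed as the change in fluorescence between reads at 0 and 10 min after starting the reaction with 50 nM substrate. Beforehand, 10 nM polymerase had been preincubated with compound for 15 min at room temperature.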
Pol eta inh – qHTS for Inhibitors of Polymerase Eta | 390,000 compounds, 1.2% hits | AID 588591, 2011 | recombinant Pol eta, fluorescent DNA replication assay | DNA polymerase eta (Homo sapiens), Q9Y253 | Potency, µM (titrated, usually from 114 µM), without a hit: top-dose activity change, negative = inhibition, actives largely listed as inhibitors; also: % is scaled to controls: 0 for no effect and ±100 for the full control effect
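Pol eta (10 nM) was preincubated with compounds for 15 min at room temperature, after which fluorescent replication substrate (50 nM final) was added to start the reaction. Fluorescence was read kinetically at 0 and 10 min.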
WRN helicase inh – qHTS for Inhibitors of WRN Helicase; Potency, µM (top dose mostly 114 µM), for the others: top-dose activity change, negative = inhibition, hits mostly inhibitors; WRN helicase unwinding, fluorescent forked duplex, kinetic; AID 651768, 2012; 360,000 compounds, 0.46% hits; Bifunctional 3'-5' exonuclease/ATP-dependent helicase WRN (Homo sapiens), Q14191; also: % is scaled to controls: 0 for no effect and ±100 for the full control effect; nearly all actives have a fitted effect of over 55% in size
Target sequence (Q14191 whole entry, looked up): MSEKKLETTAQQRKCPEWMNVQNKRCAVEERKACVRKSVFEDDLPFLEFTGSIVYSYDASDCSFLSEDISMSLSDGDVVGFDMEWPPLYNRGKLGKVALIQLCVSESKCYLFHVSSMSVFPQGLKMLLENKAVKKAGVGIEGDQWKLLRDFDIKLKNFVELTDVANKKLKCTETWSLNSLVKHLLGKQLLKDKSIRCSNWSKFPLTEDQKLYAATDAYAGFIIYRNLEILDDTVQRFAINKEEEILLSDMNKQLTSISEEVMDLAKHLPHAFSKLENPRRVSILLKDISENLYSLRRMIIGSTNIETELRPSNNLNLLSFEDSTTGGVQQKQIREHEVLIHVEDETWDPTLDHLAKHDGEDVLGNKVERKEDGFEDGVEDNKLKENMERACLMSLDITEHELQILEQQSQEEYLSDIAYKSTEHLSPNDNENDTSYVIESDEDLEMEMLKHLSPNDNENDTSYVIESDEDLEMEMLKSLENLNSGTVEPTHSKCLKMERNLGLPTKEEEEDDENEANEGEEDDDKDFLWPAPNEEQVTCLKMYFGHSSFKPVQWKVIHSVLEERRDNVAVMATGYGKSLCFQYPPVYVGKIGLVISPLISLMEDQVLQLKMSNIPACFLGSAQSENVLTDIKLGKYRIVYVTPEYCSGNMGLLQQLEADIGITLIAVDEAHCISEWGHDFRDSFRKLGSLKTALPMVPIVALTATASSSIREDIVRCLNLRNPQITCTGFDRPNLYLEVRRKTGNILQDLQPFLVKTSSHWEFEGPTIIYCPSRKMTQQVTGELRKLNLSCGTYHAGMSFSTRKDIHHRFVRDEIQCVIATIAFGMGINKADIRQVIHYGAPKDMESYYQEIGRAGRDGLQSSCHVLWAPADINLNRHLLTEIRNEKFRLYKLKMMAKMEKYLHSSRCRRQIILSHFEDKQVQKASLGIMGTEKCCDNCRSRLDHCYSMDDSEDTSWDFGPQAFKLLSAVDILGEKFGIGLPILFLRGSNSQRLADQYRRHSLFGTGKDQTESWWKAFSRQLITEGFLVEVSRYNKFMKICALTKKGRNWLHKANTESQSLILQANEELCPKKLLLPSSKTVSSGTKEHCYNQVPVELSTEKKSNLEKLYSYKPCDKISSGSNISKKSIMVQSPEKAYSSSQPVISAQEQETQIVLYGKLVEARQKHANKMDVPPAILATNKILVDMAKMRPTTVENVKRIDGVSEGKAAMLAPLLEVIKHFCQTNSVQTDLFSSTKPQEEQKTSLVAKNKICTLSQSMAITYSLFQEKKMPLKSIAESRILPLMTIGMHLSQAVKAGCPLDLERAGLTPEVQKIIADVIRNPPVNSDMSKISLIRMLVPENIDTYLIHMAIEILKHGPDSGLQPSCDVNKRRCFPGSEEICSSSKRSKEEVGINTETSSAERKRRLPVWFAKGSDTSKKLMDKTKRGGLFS
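Enzyme (20 nM final) and test compound sit together 15 min at room temperature before substrate addition. Substrate is a single-forked duplex oligonucleotide (100 nM) labelled with fluorophore and quencher, with 2 mM ATP; helicase unwinding raises red fluorescence, read kinetically.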
Starred values were filed as active, the others as inactive; [ ] = another dose, or the depositor's remark. Calls follow the shape of the dose curve; as a rule, active = well fitted curve in the direction sought with a large enough effect; inconclusive = small, poorly fitted or top-dose-only effect, or another doubt; inactive = no such curve, though single readings can be large; an effect the other way counts as inactive or inconclusive. Potency is read from the fitted curve at half-maximal effect.

`Cc1[nH]n(-c2ncc(-c3ccc(Cl)cc3)s2)c(=O)c1C(c1ccc(Cl)cc1)C(C#N)C#N` (stereo not drawn) gave Pol beta inh 17.8µM*, FEN1 inh -30.3%, Pol iota inh -27.6%, Pol kappa inh inconclusive, Pol eta inh 31.6µM* and WRN helicase inh inconclusive.
`O=S(=O)(c1ccccc1)N1CCSC1c1ccco1` (stereo not drawn) gave Pol beta inh 44.7µM*, FEN1 inh 0.7%, Pol iota inh inconclusive, Pol kappa inh -7.9%, Pol eta inh inconclusive and WRN helicase inh -21.0%.
For O=C(Nc1ccccc1F)C1CCCN(S(=O)(=O)c2ccccc2)C1 (stereo not drawn) the results were Pol beta inh 4.0%, FEN1 inh -9.0%, Pol iota inh 88.4%, Pol kappa inh -10.8%, Pol eta inh -18.3% and WRN helicase inh 79.4µM*.
`O=C(/C=C/c1ccco1)NCC(=O)N/N=C/c1ccc([N+](=O)[O-])cc1` gave Pol beta inh inconclusive, FEN1 inh inconclusive, Pol iota inh 39.8µM*, Pol kappa inh inconclusive, Pol eta inh 44.7µM* and WRN helicase inh -4.1%[11.6 µM].
`CC[C@H](C)[C@H](NC(=O)[C@H](Cc1ccc(O)cc1)NC(=O)[C@H](Cc1cnc[nH]1)NC(=O)[C@H](CCCNC(=N)N)NC(=O)[C@H](CC(C)C)NC(=O)[C@H](C)NC(=O)[C@H](CO)NC(=O)[C@H](Cc1ccc(O)cc1)NC(=O)[C@H](Cc1ccc(O)cc1)NC(=O)[C@H](CCCNC(=N)N)NC(=O)[C@H](C)NC(=O)[C@H](CC(C)C)NC(=O)[C@H](CC(=O)O)NC(=O)[C@H](CCC(=O)O)NC(=O)[C@H](C)NC(=O)[C@@H]1CCCN1C(=O)[C@H](C)NC(=O)[C@H](CC(=O)O)NC(=O)[C@H](CCC(=O)O)NC(=O)CNC(=O)[C@@H]1CCCN1C(=O)[C@H](CC(N)=O)NC(=O)[C@H](CC(=O)O)NC(=O)[C@@H]1CCCN1C(=O)[C@H](CCCCN)NC(=O)[C@H](CO)NC(=O)[C@@H]1CCCN1C(=O)[C@@H](N)Cc1ccc(O)cc1)C(=O)N[C@@H](CC(N)=O)C(=O)N[C@@H](CC(C)C)C(=O)N[C@H](C(=O)N[C@H](C(=O)N[C@@H](CCCNC(=N)N)C(=O)N[C@@H](CCC(N)=O)C(=O)N[C@@H](CCCNC(=N)N)C(=O)N[C@@H](Cc1ccc(O)cc1)C(N)=O)[C@@H](C)O)[C@@H](C)CC` gave Pol kappa inh 7.0%[60.1 µM].
`CCOc1cccc(/C(O)=C2/C(=O)C(=O)N(CCOC)C2c2ccco2)c1` (stereo not drawn) gave Pol beta inh 79.4µM*, FEN1 inh 7.0%, Pol iota inh inconclusive, Pol kappa inh -11.6%, Pol eta inh inconclusive and WRN helicase inh 2.6%.
CCCn1c(N)c(N(CCOC)C(=O)c2cc(-c3ccco3)nc3ccccc23)c(=O)[nH]c1=O was read as Pol beta inh 44.7µM*, FEN1 inh -9.7%, Pol iota inh 56.2µM*, Pol kappa inh -38.1%, Pol eta inh inconclusive and WRN helicase inh -10.4%.
Cn1c(-c2ccc3nc(N)sc3c2)nc2cc(N)ccc21 was read as Pol beta inh 20µM*, FEN1 inh 56.2µM*, Pol iota inh 31.6µM*, Pol kappa inh 70.8µM*, Pol eta inh inconclusive and WRN helicase inh inconclusive.
For N#Cc1cccc(-c2nc3cnc(Oc4cccc(Cl)c4)nc3n(C3CC3)c2=O)c1 the results were Pol kappa inh -5.5%[60.1 µM].
Cn1nnc(NC(=S)NC(=O)/C=C/c2ccco2)n1 was read as Pol beta inh inconclusive, FEN1 inh inconclusive, Pol iota inh inconclusive, Pol kappa inh inconclusive, Pol eta inh 17.8µM* and WRN helicase inh inconclusive.
COc1ccc(CN(C)CC(=O)Nc2sc3c(c2C#N)CCC3)c(OC)c1 was read as Pol beta inh 20µM*, FEN1 inh -11.6%, Pol iota inh 32.1%, Pol kappa inh -13.2%, Pol eta inh -25.7% and WRN helicase inh 0.0%[57.1 µM].
`C=C(C)C(=O)Nc1cccc(C2=NOC3(C2)C[C@H](C(N)=O)N(C(=O)CC#N)C3)c1` (stereo partly drawn) gave Pol beta inh 35.5µM*, FEN1 inh -11.4%, Pol iota inh inconclusive, Pol kappa inh inconclusive, Pol eta inh 20µM* and WRN helicase inh -31.8%.
CCc1ccc(OCCCSc2nc(-c3ccc(C(C)(C)C)cc3)nc3cc(=O)[nH]n23)cc1 was read as Pol beta inh 17.8µM*, FEN1 inh inconclusive, Pol iota inh inconclusive and Pol kappa inh -25.7%.
`O=C(O)CCCNc1cc(N2CCC3(CC2)OCCO3)c2noc3c2c1C(=O)c1ccccc1-3` gave Pol beta inh 11.2µM*.
For O=C(O)CCn1c2c(c3ccccc31)C[C@H](NS(=O)(=O)c1ccc(F)cc1)CC2 the results were Pol kappa inh 2.6%[19.4 µM].
`Cc1ccc2nc(-c3ccncc3)c(Nc3ccc(C(C)C)cc3)n2c1` gave Pol beta inh -3.1%, FEN1 inh 0.4%, Pol iota inh 24.9%, Pol kappa inh 13.6% and Pol eta inh -21.2%.
For COc1ccc(OC)c(C(Cc2ccnc3ccccc23)Cc2ccnc3ccccc23)c1 the results were FEN1 inh -9.1%, Pol iota inh -1.9% and Pol kappa inh -6.1%.
CCc1ccc(NC(=O)CC2C(=O)N(c3ccc(Cl)cc3)C(=O)N2Cc2ccco2)cc1 (stereo not drawn) was read as Pol beta inh -9.6%, FEN1 inh -20.5%, Pol iota inh 1.4%, Pol kappa inh -23.0% and Pol eta inh -16.7%.
Screening COc1cc(/C=N/Nc2nc(Nc3ccc(C)cc3)nc(-n3nc(C)cc3C)n2)cc(OC)c1OC returned Pol beta inh -10.2%, FEN1 inh -15.7%, Pol iota inh 1.7%, Pol kappa inh -24.9%, Pol eta inh -10.6% and WRN helicase inh -31.2%.
C=CCNC(=O)[C@@H]1CSC2c3ccc(OC)c(OC)c3C(=O)N21 (stereo partly drawn) was read as Pol beta inh -17.2%, FEN1 inh -4.9%, Pol iota inh 39.8µM*, Pol kappa inh -5.5%, Pol eta inh inconclusive and WRN helicase inh -8.0%.
Screening COc1cc2c(c(OC)c1OC)-c1c(cc3c(c1OC)OCO3)CC(C)C(C)(O)C2OC(=O)c1ccccc1 (stereo not drawn) returned Pol kappa inh 9.9%[60.1 µM].
